Cardiac RTF inh = cardiac RTF calcium desensitization; IANBD-labeled cardiac RTF, Ca2+ fluorescence; inhibition, % at 7.15 µM; hit rate 0.12% among 340,000; P19429+P45379; AID 493244;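 active = inhibition above the mean inhibition of all tested compounds plus 3 SD, cut at about 17% in these data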;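 note: assay run at fixed EC70 calcium of 1.6 mM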
Keap1-Nrf2 PPI = disrupts human Keap1 binding to Nrf2 peptide; Q14145; Keap1 Kelch-Nrf2 peptide fluorescence polarization, 1536-well; inhibition, % at 9.4 µM; hit rate 0.15% among 340,000; AID 504523; in the data active = inhibition above about 12%;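 note: human Keap1 Kelch domain with fluorescein labeled Nrf2 9mer peptide probe; 0% = neutral control wells and 100% = peptide positive control; higher means more block of Keap1 binding to Nrf2 peptide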
eLon inh = E. coli protease La inhibition. purified E. coli Lon protease, fluorescence polarization. inhibition, % at 7.94 µM. hit rate 0.42% among 360,000. P0A9M0; in the data active = inhibition above about 13%, passing the limit was not always enough;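 note: 0% = enzyme with probe and DMSO and 100% = no enzyme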
LANA DNA inh = blocks KSHV LANA C-terminal domain binding to DNA. MBP-C-LANA/FAM-LBS DNA binding, fluorescence polarization. inhibition, % at 9 µM. hit rate 0.078% among 340,000;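 active = highest replicate inhibition at or above 60% at 9 µM, even if other replicates fall short; inactive = all replicates below 60% inhibition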;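 note: 0% = neutral control wells and 100% = 4 µM acridine orange control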
cardiac RTF act = increases calcium sensitivity of human cardiac regulated thin filaments; P19429+P45379; IANBD-labeled TnC RTF fluorescence at EC20 calcium; 0% EC20 calcium, 100% full calcium; activation, % at 7.2 µM; AID 493008; hit rate 0.24% among 340,000;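 active = activation above the mean over all tested compounds plus 3 SD, cut at about 30% in these data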;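 note: rise in fluorescence read as greater calcium sensitivity of cardiac thin filaments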
Keap1 Kelch bind = Keap1 (human) Kelch domain binding | shares compounds with Keap1-Nrf2 PPI | Keap1 Kelch thermal shift, delta Tm; hits give high values | hit rate 8% among 400 | AID 651823 | max delta Tm, degrees C; in the data active = max delta Tm above about 0.48 degrees C
Dye-only ctr = dye artifact in Keap1 thermal shift counter-screen; shares compounds with Keap1-Nrf2 PPI; Sypro Orange dye-only thermal melt, no protein, delta Tm; top dose 26 µM; delta Tm, degrees C (concentration not given with the values); 140 tested, under 10 active; AID 651858;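 active = at highest dose tested, delta Tm positive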
An asterisk follows results filed as active; / = no result given. Most compounds without a hit are left out; they make up all but 0.82% or so of the library.

SMILES	Cardiac RTF inh	Keap1-Nrf2 PPI	eLon inh	LANA DNA inh	cardiac RTF act	Keap1 Kelch bind	others
CCN1CCCSC1=S	/	/	0.1	/	/	/
Cn1nc(C(=O)NNC(=O)Cc2ccc(S(=O)(=O)N3CCOCC3)s2)c2ccccc2c1=O	-13.8	32.2*	-16.4	20.1	3.0	-0.18	Dye-only ctr=-27.7
CCOC(=O)[C@]12CCC=C1N(Cc1ccc3c(c1)OCO3)C(=O)[C@H](CC(=O)NCc1ccc(C)o1)C2	/	/	3.1	/	/	/
CCOC(=O)[C@]12CCC=C1N(Cc1ccc3c(c1)OCO3)C(=O)[C@H](CC(=O)NCc1cccs1)C2	/	/	1.4	/	/	/
COc1ccc(OC)c(C=Nc2ccccc2-c2nc3ccccc3[nH]2)c1	-13.0	-3.2	2.0	-0.1	0.1	/
CC(=O)N1CCC(C(=O)Nc2ccc(S(=O)(=O)N3CCCC(C)C3)cc2)CC1 (stereo not given)	-13.2	-4.0	-4.3	1.1	10.0	/
O=C(CSC1=NNC(c2ccccn2)S1)Nc1cccc(Cl)c1 (stereo not given)	/	18.9*	-5.6	11.7	/	-0.17
Cc1ccccc1-c1cc(=O)c2c(O)cccc2o1	-18.1	-5.2	-3.8	0.1	9.1	/
c1ccc(Nc2nc3ccccc3n3nnnc23)cc1	-12.3	24.4*	-29.8	12.5	2.9	-0.12	Dye-only ctr=-27.9
CCOC(=O)C(NCc1ccc(F)cc1)(NC(=O)c1ccccc1)C(F)(F)F (stereo not given)	1.3	1.3	-6.4	-0.8	0.5	/
COC(=O)c1cccc(NC(=O)NC(=O)c2ccc(Cl)cc2)c1	/	44.4*	-1.6	27.5	/	-0.01
Cc1cccc(NC(=O)CCN2CCCCC2)c1	-2.1	31.8*	-6.4	16.2	-0.4	-0.1	Dye-only ctr=-26
CCc1ccc[n+](-c2[nH]c(=O)sc2/C=N/N=C(\N)[O-])c1	1.4	-0.3	-1.4	-1.4	-9.5	/
CCc1nc2c(OCC(=O)c3ccc(F)cc3)cccn2c1N(C)C(=O)c1cccs1	/	/	-13.2	/	/	/
O=C(N/C(=C/c1cccc(Br)c1)C(=O)N1CCCCC1)c1ccco1	/	/	0.9	/	/	/
c1c2c(cc3sc(N4CCOCC4)nc13)OCCO2	-4.0	1.1	3.8	0.9	6.9	/
O=[N+]([O-])c1ccc(S(=O)(=O)c2ccccc2)nc1	-7.0	13.5*	0.3	-0.9	-7.4	-0.08
O=C(NNS(=O)(=O)c1ccc(F)cc1)c1ccc(O)cc1	-5.8	43.5*	-11.8	23.1	1.4	-0.17
CC(C)NC(=O)C1(C)CCCN1C(=O)c1ccccc1Br (stereo not given)	/	/	0.0	/	/	/
O=C(OCCN1C(=O)c2cccc3c(N4CCOCC4)ccc(c23)C1=O)c1ccc(Cl)cc1Cl	-267.7	42.9*	-50.0	62.6*	191.7*	-0.15	Dye-only ctr=-4.88
Cc1ccc2cc(CN(CCCO)S(=O)(=O)c3cccc4nsnc34)c(=O)[nH]c2c1C	-6.9	13.6*	-6.5	-1.5	6.8	-0.15	Dye-only ctr=-34.2
CCOC(=O)C1CCCN(C2=NC(=O)/C(=C/c3ccc(OC)cc3)S2)C1 (stereo not given)	-1.8	-1.3	-5.4	-1.9	5.4	/
O=C(NNC(=O)c1ccc(Br)o1)c1csc(N2CCOCC2)n1	-10.8	46.0*	-1.5	26.5	7.2	-0.12	Dye-only ctr=-23.8
CCOc1ccc(C(=O)COC(=O)c2nn(CC)c(=O)c3ccccc23)cc1	-0.8	21.4*	-4.5	11.0	-1.3	-0.09
COc1ccc(/C=c2\s/c(=C(/C#N)C(=O)NCc3ccco3)n(-c3ccccc3)c2=O)cc1	-10.7	13.1*	-11.5	13.1	-1.4	-0.02
SMILES	Cardiac RTF inh	Keap1-Nrf2 PPI	eLon inh	LANA DNA inh	cardiac RTF act	Keap1 Kelch bind	others
c1ccc(-c2cnnc(N3CCOCC3)n2)cc1	-7.6	-3.1	0.2	2.8	0.3	/
CCN(CC)c1ccc2c(C)c(Cl)c(=O)oc2c1	-18.2	-0.3	-0.7	-1.0	3.1	/
C[C@H]1Cn2cnc(C(=O)NCc3ccc(CNC(=O)OC(C)(C)C)cc3)c2C(=O)N1	/	/	-3.1	/	/	/
CCn1nc(-c2ccccc2)c2nc3ccccc3nc21	-90.2	42.0*	-17.5	74.4	50.1*	-0.07	Dye-only ctr=-27.6
O=C(c1ccccc1)c1ccc(O)cc1O	-237.9	59.4*	-9.8	103.3*	156.6*	-0.15
CCC(=O)Nc1nnc(CSCc2ccc(F)cc2)s1	-6.5	-1.2	3.1	-0.1	-3.9	/

Assay outcomes (PubChem BioAssay)
